This passage reports binding signal results from publication PMC5700166.

The target in one experiment is T1, GST-Nv-NF-kB (Cys allele) (Nematostella vectensis, UniProt E5G601 2-411).
T1 sequence: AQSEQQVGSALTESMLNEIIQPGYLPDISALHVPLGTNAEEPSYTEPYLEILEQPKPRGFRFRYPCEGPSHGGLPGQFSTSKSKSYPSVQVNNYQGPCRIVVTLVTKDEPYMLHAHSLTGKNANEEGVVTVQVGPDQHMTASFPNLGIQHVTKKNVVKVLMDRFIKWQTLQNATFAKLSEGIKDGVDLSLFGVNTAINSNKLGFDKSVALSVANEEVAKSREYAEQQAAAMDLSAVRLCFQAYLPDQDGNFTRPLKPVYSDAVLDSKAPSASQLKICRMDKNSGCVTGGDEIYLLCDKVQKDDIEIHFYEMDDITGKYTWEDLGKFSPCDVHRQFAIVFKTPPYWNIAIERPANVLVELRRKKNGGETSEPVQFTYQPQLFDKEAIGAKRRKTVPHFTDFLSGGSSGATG
The experiment is described as follows: protein-binding microarray (PBM); PBM: ~300 nM protein, 6 mM HEPES pH 7.8, 80 mM KCl, 0.5 mM EDTA, 0.5 mM EGTA, 6% glycerol, 35 ng/ul poly-dIdC, 1% milk, 1 h, room temperature; Ap Aiptasia and Nv Nematostella (sea anemones) / Co Capsaspora / Aq Amphimedon (sponge) / Dm Drosophila / Hu human; RHD is the Rel homology domain; high values mean tight binding. Conditions: dsDNA, one strand shown.
The sequence “CCGATTAACATCAGTAACTCCCTTGATGTTAATCGGGTCTTGATTCGCTTGACGCTGCTG” displayed a binding signal of 2.67 z-score.

In the case of “CCGATTAACATCACCCGTTTCCCTGATGTTAATCGGGTCTTGATTCGCTTGACGCTGCTG”, the binding signal is 3.24 z-score.

In the case of “CCGATTAACATCACGGGAAGTCCTGATGTTAATCGGGTCTTGATTCGCTTGACGCTGCTG”, the binding signal stood at 3.06 z-score. Still for that read-out and setting: under “CCGATTAACATCAGGGGAGTAAATGATGTTAATCGGGTCTTGATTCGCTTGACGCTGCTG” stands 3 z-score; under “CCGATTAACATCAATCACCCCCATGATGTTAATCGGGTCTTGATTCGCTTGACGCTGCTG”, 2.63 z-score. Still for that read-out and setting: then “CCGATTAACATCAGGAGTTTCCCTGATGTTAATCGGGTCTTGATTCGCTTGACGCTGCTG”, with 6.51 z-score; and “CCGATTAACATCAGGATGTTCCCTGATGTTAATCGGGTCTTGATTCGCTTGACGCTGCTG”, with 1.77 z-score; and “CCGATTAACATCATCCCCCCCCATGATGTTAATCGGGTCTTGATTCGCTTGACGCTGCTG”, with 4.12 z-score. The same measure, in the same setting: then “CCGATTAACATCAGGGAAAGGTATGATGTTAATCGGGTCTTGATTCGCTTGACGCTGCTG”, with 3.44 z-score. In the case of “CCGATTAACATCAGGGGGGCACCTGATGTTAATCGGGTCTTGATTCGCTTGACGCTGCTG”, the binding signal was 3.13 z-score. Turning to “CCGATTAACATCACCGCCCCCCCTGATGTTAATCGGGTCTTGATTCGCTTGACGCTGCTG”, the binding signal turned out to be 4.65 z-score. Still for that read-out and setting: then “CCGATTAACATCACGTCCCCCCCTGATGTTAATCGGGTCTTGATTCGCTTGACGCTGCTG”, with 4.27 z-score. On the same count and under the same terms, under “CCGATTAACATCAGGGGAGCACCTGATGTTAATCGGGTCTTGATTCGCTTGACGCTGCTG” stands 3.52 z-score. On to “CCGATTAACATCACGGGATTTACTGATGTTAATCGGGTCTTGATTCGCTTGACGCTGCTG”, for which the binding signal stood at 2.6 z-score. Sequence “CCGATTAACATCACTGGGATTTCTGATGTTAATCGGGTCTTGATTCGCTTGACGCTGCTG” registered a binding signal of 1.96 z-score. The sequence “CCGATTAACATCAGGATAATCCCTGATGTTAATCGGGTCTTGATTCGCTTGACGCTGCTG” gave a binding signal of 3.01 z-score.

“CCGATTAACATCAATTACCCCCCTGATGTTAATCGGGTCTTGATTCGCTTGACGCTGCTG” displayed a binding signal of 4.69 z-score. On the same count and under the same terms, then “CCGATTAACATCAGATTTCCCACTGATGTTAATCGGGTCTTGATTCGCTTGACGCTGCTG”, with 3.74 z-score. In the case of “CCGATTAACATCAGAATTACCCATGATGTTAATCGGGTCTTGATTCGCTTGACGCTGCTG”, the binding signal was 3.82 z-score. Take “CCGATTAACATCAAGGGGGTAAATGATGTTAATCGGGTCTTGATTCGCTTGACGCTGCTG”: the binding signal was 3.77 z-score. In turn, “CCGATTAACATCAACGGGAATTCTGATGTTAATCGGGTCTTGATTCGCTTGACGCTGCTG” came in with a binding signal of 5.7 z-score.

In turn, “CCGATTAACATCAGGGAATTGTATGATGTTAATCGGGTCTTGATTCGCTTGACGCTGCTG” yielded a binding signal of 4.78 z-score. Still for that read-out and setting: then “CCGATTAACATCAGTAATTCCCATGATGTTAATCGGGTCTTGATTCGCTTGACGCTGCTG”, with 4.3 z-score; and “CCGATTAACATCACGGGACTCCCTGATGTTAATCGGGTCTTGATTCGCTTGACGCTGCTG”, with 4.06 z-score; and “CCGATTAACATCAGGGGGTACCCTGATGTTAATCGGGTCTTGATTCGCTTGACGCTGCTG”, with 4.44 z-score.

Another experiment addresses T2, GST-Co-NF-kB (Capsaspora owczarzaki, UniProt F1ARL5 200-546).
T2 sequence: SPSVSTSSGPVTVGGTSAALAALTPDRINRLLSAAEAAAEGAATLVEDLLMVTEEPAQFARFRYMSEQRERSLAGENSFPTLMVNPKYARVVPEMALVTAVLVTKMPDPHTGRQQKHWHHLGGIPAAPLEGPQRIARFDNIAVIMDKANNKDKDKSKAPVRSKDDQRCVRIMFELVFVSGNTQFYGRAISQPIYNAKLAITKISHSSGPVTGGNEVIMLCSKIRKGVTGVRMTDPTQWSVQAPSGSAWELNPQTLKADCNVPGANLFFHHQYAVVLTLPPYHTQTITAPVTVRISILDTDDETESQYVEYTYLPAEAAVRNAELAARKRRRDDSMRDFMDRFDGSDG
Described as above. Conditions: dsDNA, one strand shown.
As to “CCGATTAACATCACTAATTTCCCTGATGTTAATCGGGTCTTGATTCGCTTGACGCTGCTG”, the binding signal stood at 4.57 z-score. Still for that read-out and setting: then “CCGATTAACATCAGGAATTCCCATGATGTTAATCGGGTCTTGATTCGCTTGACGCTGCTG”, with 4.61 z-score; and “CCGATTAACATCAAAAATCCCTATGATGTTAATCGGGTCTTGATTCGCTTGACGCTGCTG”, with 1.39 z-score; and “CCGATTAACATCAAACCCCCCCATGATGTTAATCGGGTCTTGATTCGCTTGACGCTGCTG”, with 5.7 z-score. Still for that read-out and setting: under “CCGATTAACATCAGGGAGATTTGTGATGTTAATCGGGTCTTGATTCGCTTGACGCTGCTG” stands 2.54 z-score. The same measure, in the same setting: under “CCGATTAACATCAGCCCCCCCCATGATGTTAATCGGGTCTTGATTCGCTTGACGCTGCTG” stands 5.27 z-score; under “CCGATTAACATCAAATCATCCCCTGATGTTAATCGGGTCTTGATTCGCTTGACGCTGCTG”, 5.87 z-score; under “CCGATTAACATCATGATGGGAAATGATGTTAATCGGGTCTTGATTCGCTTGACGCTGCTG”, 1.71 z-score. Turning to “CCGATTAACATCAGGGGGGGTCATGATGTTAATCGGGTCTTGATTCGCTTGACGCTGCTG”, the binding signal was found to be 3.31 z-score.

“CCGATTAACATCAGGGGAACACATGATGTTAATCGGGTCTTGATTCGCTTGACGCTGCTG” displayed a binding signal of 6.41 z-score. The same measure, in the same setting: under “CCGATTAACATCAATTTTTCCCATGATGTTAATCGGGTCTTGATTCGCTTGACGCTGCTG” stands 5.21 z-score; under “CCGATTAACATCAGGGACAAAAATGATGTTAATCGGGTCTTGATTCGCTTGACGCTGCTG”, 2.39 z-score; under “CCGATTAACATCACAGGGAATTCTGATGTTAATCGGGTCTTGATTCGCTTGACGCTGCTG”, 3.45 z-score.

Turning to “CCGATTAACATCACATTGTCCCCTGATGTTAATCGGGTCTTGATTCGCTTGACGCTGCTG”, the binding signal was 4.12 z-score. The same measure, in the same setting: then “CCGATTAACATCAGTAACTCCCTTGATGTTAATCGGGTCTTGATTCGCTTGACGCTGCTG”, with 1.16 z-score. The sequence “CCGATTAACATCACCCGTTTCCCTGATGTTAATCGGGTCTTGATTCGCTTGACGCTGCTG” displayed a binding signal of 3.33 z-score. On the same count and under the same terms, under “CCGATTAACATCACGGGAAGTCCTGATGTTAATCGGGTCTTGATTCGCTTGACGCTGCTG” stands 1.33 z-score; under “CCGATTAACATCAGGGGAGTAAATGATGTTAATCGGGTCTTGATTCGCTTGACGCTGCTG”, 4.51 z-score. For “CCGATTAACATCAATCACCCCCATGATGTTAATCGGGTCTTGATTCGCTTGACGCTGCTG”, the binding signal worked out at 4.35 z-score. On the same count and under the same terms, under “CCGATTAACATCAGGAGTTTCCCTGATGTTAATCGGGTCTTGATTCGCTTGACGCTGCTG” stands 3.2 z-score; under “CCGATTAACATCAGGATGTTCCCTGATGTTAATCGGGTCTTGATTCGCTTGACGCTGCTG”, 1.42 z-score. Still for that read-out and setting: under “CCGATTAACATCATCCCCCCCCATGATGTTAATCGGGTCTTGATTCGCTTGACGCTGCTG” stands 7.34 z-score. In the case of “CCGATTAACATCAGGGAAAGGTATGATGTTAATCGGGTCTTGATTCGCTTGACGCTGCTG”, the binding signal was determined as 2.67 z-score. On the same count and under the same terms, under “CCGATTAACATCAGGGGGGCACCTGATGTTAATCGGGTCTTGATTCGCTTGACGCTGCTG” stands 3.02 z-score. Still for that read-out and setting: under “CCGATTAACATCACCGCCCCCCCTGATGTTAATCGGGTCTTGATTCGCTTGACGCTGCTG” stands 3.8 z-score.

In turn, “CCGATTAACATCACGTCCCCCCCTGATGTTAATCGGGTCTTGATTCGCTTGACGCTGCTG” gave a binding signal of 5.34 z-score. Still for that read-out and setting: under “CCGATTAACATCAGGGGAGCACCTGATGTTAATCGGGTCTTGATTCGCTTGACGCTGCTG” stands 3.23 z-score; under “CCGATTAACATCACGGGATTTACTGATGTTAATCGGGTCTTGATTCGCTTGACGCTGCTG”, 1.01 z-score; under “CCGATTAACATCACTGGGATTTCTGATGTTAATCGGGTCTTGATTCGCTTGACGCTGCTG”, 1.15 z-score. Still for that read-out and setting: under “CCGATTAACATCAGGATAATCCCTGATGTTAATCGGGTCTTGATTCGCTTGACGCTGCTG” stands 1.51 z-score. Still for that read-out and setting: under “CCGATTAACATCAATTACCCCCCTGATGTTAATCGGGTCTTGATTCGCTTGACGCTGCTG” stands 6.96 z-score. In the case of “CCGATTAACATCAGATTTCCCACTGATGTTAATCGGGTCTTGATTCGCTTGACGCTGCTG”, the binding signal was determined as 3.15 z-score.

Sequence “CCGATTAACATCAGAATTACCCATGATGTTAATCGGGTCTTGATTCGCTTGACGCTGCTG” came in with a binding signal of 2.12 z-score. “CCGATTAACATCAAGGGGGTAAATGATGTTAATCGGGTCTTGATTCGCTTGACGCTGCTG”: the binding signal is 6.69 z-score. The same measure, in the same setting: then “CCGATTAACATCAACGGGAATTCTGATGTTAATCGGGTCTTGATTCGCTTGACGCTGCTG”, with 3.23 z-score.

Regarding “CCGATTAACATCAGGGAATTGTATGATGTTAATCGGGTCTTGATTCGCTTGACGCTGCTG”, the binding signal worked out at 3.1 z-score. Take “CCGATTAACATCAGTAATTCCCATGATGTTAATCGGGTCTTGATTCGCTTGACGCTGCTG”: the binding signal is 5.42 z-score. The same measure, in the same setting: under “CCGATTAACATCACGGGACTCCCTGATGTTAATCGGGTCTTGATTCGCTTGACGCTGCTG” stands 1.53 z-score; under “CCGATTAACATCAGGGGGTACCCTGATGTTAATCGGGTCTTGATTCGCTTGACGCTGCTG”, 4.14 z-score.
